# In PubChem BioAssay (EPA / NIEHS):
# Inconclusive results are not listed. The source made the active and inactive calls. How the source made its calls: active means hit-call score of the fitted dose curve at least 0.9, where 1 is the maximum; inconclusive means response in the unintended direction; inactive means score below 0.9.
# Target: human Matrix Metalloproteinase-9 (MMP9), MMP9 (gene 4318) (UniProt P14780)
# Assay: NVS_ENZ_hMMP9: NovaScreen (NVS) Enzymatic Assay for human Matrix Metalloproteinase-9 (MMP9) (AID 2283190);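 further: cell-free recombinant MMP9 protease activity read by fluorescent substrate signal; active means inhibition seen as loss of fluorescence signal versus DMSO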
# Outline: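 Cell-free recombinant MMP9 enzyme activity measured by fluorescence intensity 1 h after dosing. Primary screen in duplicate at 25 uM, actives followed in concentration series; loss of signal relative to DMSO.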
# Chain of human Matrix Metalloproteinase-9 (MMP9), MMP9 (gene 4318) (P14780 whole entry, looked up): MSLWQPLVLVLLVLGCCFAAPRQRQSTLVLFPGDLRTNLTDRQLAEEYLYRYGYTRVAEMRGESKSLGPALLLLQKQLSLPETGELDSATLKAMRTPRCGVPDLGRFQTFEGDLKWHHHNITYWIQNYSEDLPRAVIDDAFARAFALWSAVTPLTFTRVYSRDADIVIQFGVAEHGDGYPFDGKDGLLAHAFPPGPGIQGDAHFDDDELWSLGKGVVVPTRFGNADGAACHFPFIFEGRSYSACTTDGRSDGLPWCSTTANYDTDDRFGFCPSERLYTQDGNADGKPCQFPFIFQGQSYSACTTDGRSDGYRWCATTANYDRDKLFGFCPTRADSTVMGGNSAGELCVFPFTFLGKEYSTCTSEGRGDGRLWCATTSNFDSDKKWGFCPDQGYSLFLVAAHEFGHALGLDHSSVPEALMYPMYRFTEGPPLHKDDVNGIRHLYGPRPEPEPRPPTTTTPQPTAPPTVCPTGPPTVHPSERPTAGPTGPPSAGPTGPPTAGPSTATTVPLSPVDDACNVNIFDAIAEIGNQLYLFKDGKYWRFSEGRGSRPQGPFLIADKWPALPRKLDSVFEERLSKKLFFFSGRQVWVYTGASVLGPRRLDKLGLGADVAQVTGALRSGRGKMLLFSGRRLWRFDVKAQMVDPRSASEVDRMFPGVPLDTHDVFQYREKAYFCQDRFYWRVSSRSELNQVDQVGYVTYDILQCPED
Compound,AC50,outcome
O=C1C=CC(=O)N1c1ccc(Cc2ccc(N3C(=O)C=CC3=O)cc2)cc1,2.59 µM (active),
CC(C)CCCC(C)CCO (configuration not stated),6.27 µM (active),
O=C(c1ccccc1)c1ccc(O)cc1O,13.7 µM (active),
CCCCCCCCCCCCCC[P+](CCCC)(CCCC)CCCC,2.12 µM (active),
Cc1ccc(O)c(-n2nc3ccccc3n2)c1,9.4 µM (active),
CC(=O)CCC(C)C,,inactive
CCC(C)CO (configuration not stated),6.58 µM (active),

# Target: human Phosphodiesterase 10 (PDE10), PDE10A (gene 10846) (UniProt Q9Y233)
# Assay: NVS_ENZ_hPDE10: NovaScreen (NVS) Enzymatic Assay for human Phosphodiesterase 10 (PDE10) (AID 2283195)
# Outline: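 Fluorescence readout after mobility-shift separation of substrate and product, 1 h reaction with recombinant human enzyme. Single-concentration duplicates at 25 uM, then concentration-response up to 50 uM for chemicals reaching threshold; DMSO baseline.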
# Chain of human Phosphodiesterase 10 (PDE10), PDE10A (gene 10846) (Q9Y233 whole entry, looked up): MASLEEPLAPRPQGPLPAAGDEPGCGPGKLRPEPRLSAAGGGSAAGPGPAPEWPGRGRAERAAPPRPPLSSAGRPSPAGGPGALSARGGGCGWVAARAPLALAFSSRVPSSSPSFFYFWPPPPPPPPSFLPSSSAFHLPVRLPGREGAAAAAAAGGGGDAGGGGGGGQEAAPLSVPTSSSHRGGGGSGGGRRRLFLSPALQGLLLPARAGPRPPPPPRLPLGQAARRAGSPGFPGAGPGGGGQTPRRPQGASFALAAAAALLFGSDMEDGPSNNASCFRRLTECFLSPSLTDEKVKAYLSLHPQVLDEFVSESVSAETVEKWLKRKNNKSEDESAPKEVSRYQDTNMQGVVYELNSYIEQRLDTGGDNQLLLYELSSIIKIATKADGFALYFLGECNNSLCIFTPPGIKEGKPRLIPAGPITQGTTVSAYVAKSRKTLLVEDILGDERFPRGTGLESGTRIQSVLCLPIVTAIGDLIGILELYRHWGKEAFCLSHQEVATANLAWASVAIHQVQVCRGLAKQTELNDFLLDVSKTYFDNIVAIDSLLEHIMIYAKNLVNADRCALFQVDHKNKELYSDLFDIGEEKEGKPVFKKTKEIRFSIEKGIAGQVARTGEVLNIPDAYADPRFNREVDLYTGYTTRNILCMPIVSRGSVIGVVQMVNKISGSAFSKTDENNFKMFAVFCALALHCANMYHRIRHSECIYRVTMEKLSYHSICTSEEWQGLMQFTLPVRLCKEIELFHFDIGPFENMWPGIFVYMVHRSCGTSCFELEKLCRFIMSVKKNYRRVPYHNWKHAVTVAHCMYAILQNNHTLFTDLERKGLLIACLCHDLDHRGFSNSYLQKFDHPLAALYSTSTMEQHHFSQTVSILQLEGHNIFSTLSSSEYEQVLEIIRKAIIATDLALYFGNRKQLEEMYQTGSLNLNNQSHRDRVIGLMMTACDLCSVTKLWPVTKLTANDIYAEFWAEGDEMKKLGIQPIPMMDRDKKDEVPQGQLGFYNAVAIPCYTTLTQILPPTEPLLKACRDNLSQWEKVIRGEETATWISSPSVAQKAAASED
row,Compound,outcome
1,O=C1C=CC(=O)N1c1ccc(Cc2ccc(N3C(=O)C=CC3=O)cc2)cc1,inactive
2,C#CC(O)CCC (configuration not stated),inactive
3,Nc1cc([N+](=O)[O-])cc(Cl)c1O,inactive
4,Nc1cccnc1N,inactive
5,CCN(CC)c1ccc2c(c1)Oc1cc(N(CC)CC)ccc1C21OC(=O)c2ccccc21,inactive
6,O=C(Cl)c1ccc(Cl)cc1Cl,inactive
7,Brc1ccccn1,inactive

# Target: human Vascular Endothelial Growth Factor Receptor 1 (VEGFR1), FLT1 (gene 2321) (UniProt P17948)
# Assay: NVS_ENZ_hVEGFR1: NovaScreen (NVS) Enzymatic Assay for human Vascular Endothelial Growth Factor Receptor 1 (VEGFR1) (AID 2283226)
# Outline: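 Kinase activity of recombinant human VEGFR1 was read by fluorescence after electrophoretic separation of product from substrate, 1 h post-dosing; initial duplicate single-point testing at 25 uM, followed by concentration-series follow-up, with DMSO as baseline.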
# Chain of human Vascular Endothelial Growth Factor Receptor 1 (VEGFR1), FLT1 (gene 2321) (P17948 whole entry, looked up): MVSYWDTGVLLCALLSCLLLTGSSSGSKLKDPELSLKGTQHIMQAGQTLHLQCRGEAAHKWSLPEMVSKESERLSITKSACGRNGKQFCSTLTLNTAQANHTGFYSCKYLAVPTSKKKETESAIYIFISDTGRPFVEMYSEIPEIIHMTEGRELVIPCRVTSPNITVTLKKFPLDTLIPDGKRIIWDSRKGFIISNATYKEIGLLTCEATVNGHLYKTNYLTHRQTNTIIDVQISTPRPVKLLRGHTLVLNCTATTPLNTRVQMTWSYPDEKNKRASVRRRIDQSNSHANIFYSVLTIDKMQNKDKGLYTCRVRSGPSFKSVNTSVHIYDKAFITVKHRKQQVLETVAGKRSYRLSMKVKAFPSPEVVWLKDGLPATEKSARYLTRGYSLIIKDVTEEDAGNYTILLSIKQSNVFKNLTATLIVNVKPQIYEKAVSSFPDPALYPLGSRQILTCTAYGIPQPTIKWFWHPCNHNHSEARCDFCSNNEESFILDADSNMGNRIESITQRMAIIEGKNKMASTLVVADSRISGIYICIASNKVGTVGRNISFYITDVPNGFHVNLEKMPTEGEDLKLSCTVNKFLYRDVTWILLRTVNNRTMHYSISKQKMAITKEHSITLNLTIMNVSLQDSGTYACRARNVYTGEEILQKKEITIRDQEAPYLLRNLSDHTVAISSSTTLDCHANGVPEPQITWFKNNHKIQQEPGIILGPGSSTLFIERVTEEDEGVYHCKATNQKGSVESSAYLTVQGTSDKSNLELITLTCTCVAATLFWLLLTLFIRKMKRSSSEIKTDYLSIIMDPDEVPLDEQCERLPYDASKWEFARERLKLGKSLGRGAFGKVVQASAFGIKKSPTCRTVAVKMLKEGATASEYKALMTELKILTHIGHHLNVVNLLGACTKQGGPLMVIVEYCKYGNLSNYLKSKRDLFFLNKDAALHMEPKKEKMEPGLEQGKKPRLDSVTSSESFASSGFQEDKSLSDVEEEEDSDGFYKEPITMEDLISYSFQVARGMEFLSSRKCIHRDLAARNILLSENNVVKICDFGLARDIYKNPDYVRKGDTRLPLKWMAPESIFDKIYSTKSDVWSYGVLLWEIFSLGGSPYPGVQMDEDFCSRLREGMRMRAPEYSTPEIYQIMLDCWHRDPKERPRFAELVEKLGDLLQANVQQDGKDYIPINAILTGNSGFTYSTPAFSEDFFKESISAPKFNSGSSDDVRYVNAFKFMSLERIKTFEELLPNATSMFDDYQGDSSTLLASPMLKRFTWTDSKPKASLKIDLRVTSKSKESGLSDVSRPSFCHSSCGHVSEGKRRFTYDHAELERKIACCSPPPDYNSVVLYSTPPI
Compound,AC50,outcome
O=C1c2c(O)ccc(Nc3ccc(CCO)cc3)c2C(=O)c2c([N+](=O)[O-])ccc(O)c21,0.885 µM (active),
CCCCCCCCCCCCCC[P+](CCCC)(CCCC)CCCC,10 µM (active),
C=CCOC(=O)CC(C)C,,inactive
